Calls of active or inactive are those of the source.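 Rule for the calls, unless noted: active = inhibition at or above 50% at 10 µM; inactive = inhibition below 50%.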
Columns and labels:
[1] = inhibitors of TNFa-induced NFkB p65 translocation, primary screen, imaging, HUVEC, MLSMR starter and 10KST1 sets (AID 438;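 active = inhibition above 20% together with a positive visual image hit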;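 note: compound added about 3h40 before a 20 min TNFalpha stimulation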;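 for inhibition: signal is the nuclear over cytoplasmic p65 intensity ratio per well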); conditions: HUVEC TNFa-induced p65 nuclear translocation; cell count: measured here: nuclei count (cytotoxicity indicator), at 2.08 µM; inhibition: at 2 µM, stronger effect = higher value, 0% TNFa-plus-vehicle, 100% no-TNFa wells
[2] = inhibitors of mutant huntingtin aggregation, primary screen, imaging, exon1htt(103Q)mCFP cells, high-content imaging (AID 483;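 active = visual image review flags a hit and inhibition of aggregation exceeds 20%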;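 note: compound exposure lasted 3 days before fixation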;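 for nuclei count: percent of the per-plate median nuclei count of sample wells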); conditions: exon1htt(103Q)mCFP cell line, aggregate imaging, at 2 µM; inhibition of aggregation: stronger effect = higher value; nuclei count: measured here: cell count, toxicity
[3] = inhibitors of E-selectin induction by TNFa, primary screen, imaging, HUVEC, immunofluorescence, MLSMR starter and 10KST1 sets (AID 487;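 active = visually confirmed hit in the image check and inhibition above 20%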;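 for inhibition: signal is fraction of cell area covered by stained E-selectin grains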;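 for nuclei count: 100% = median nuclei count of all wells on the same plate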); conditions: HUVEC TNFalpha-induced E-selectin immunofluorescence imaging, at 2 µM; inhibition: stronger effect = higher value; nuclei count: measured here: cell number, toxicity
[4] = target: Voltage-gated potassium channel subunit beta-2 (Rattus norvegicus) (UniProt P62483); assay: KvBeta enzyme negative modulators, primary screen, biochemical, NADPH fluorescence (AID 622;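 active = fluorescence slope higher than the sample average by over 3 SD, cut at about -0.22 in these data, passing the limit was not always enough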;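 note: slope of raw intensity against log time taken from 70 to 1610 s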); conditions: recombinant KvBeta, 4-cyanobenzaldehyde reduction, at 10 µM, stronger effect = higher value
Chain of Voltage-gated potassium channel subunit beta-2 (Rattus norvegicus) (P62483 whole entry, looked up): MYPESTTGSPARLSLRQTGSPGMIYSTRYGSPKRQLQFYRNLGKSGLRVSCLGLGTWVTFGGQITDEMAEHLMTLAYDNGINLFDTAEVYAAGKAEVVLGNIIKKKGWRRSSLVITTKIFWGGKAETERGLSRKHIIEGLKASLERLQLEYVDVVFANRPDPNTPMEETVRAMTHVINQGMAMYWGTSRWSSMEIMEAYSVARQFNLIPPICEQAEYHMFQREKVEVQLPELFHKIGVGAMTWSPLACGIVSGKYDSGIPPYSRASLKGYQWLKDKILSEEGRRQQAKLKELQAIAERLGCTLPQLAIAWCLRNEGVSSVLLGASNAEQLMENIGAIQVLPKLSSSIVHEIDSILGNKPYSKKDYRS

[5] = target: Voltage-gated potassium channel subunit beta-2 (Rattus norvegicus) (UniProt P62483); assay: KvBeta positive modulators, primary screen, biochemical, NADPH fluorescence (AID 623;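 active = NADPH fluorescence slope more negative than the mean of all samples by about 3 SD, 99.7% confidence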;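 note: fluorescence intensity change per second fitted from 20 to 320 s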); conditions: Recombinant KvBeta, NADPH fluorescence decrease slope, 10 min; at 10 µM; stronger effect = lower value
[6] = target: Alpha-2C adrenergic receptor (Homo sapiens) (UniProt P18825); assay: modulators of alpha2C/GIRK thallium flux, primary screen, cell-based, HEK293 alpha2C/GIRK1/2 (AID 624;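 active = fluorescence slope after compound addition differing from the mean of all screened samples at 99.7% confidence, in either direction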;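 note: slope of fluorescence ratio to pre-addition baseline per second over 15 to 24 s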); conditions: thallium flux BTC fluorescence, at 10 µM, actives lie on both sides
Chain of Alpha-2C adrenergic receptor (Homo sapiens) (P18825 whole entry, looked up): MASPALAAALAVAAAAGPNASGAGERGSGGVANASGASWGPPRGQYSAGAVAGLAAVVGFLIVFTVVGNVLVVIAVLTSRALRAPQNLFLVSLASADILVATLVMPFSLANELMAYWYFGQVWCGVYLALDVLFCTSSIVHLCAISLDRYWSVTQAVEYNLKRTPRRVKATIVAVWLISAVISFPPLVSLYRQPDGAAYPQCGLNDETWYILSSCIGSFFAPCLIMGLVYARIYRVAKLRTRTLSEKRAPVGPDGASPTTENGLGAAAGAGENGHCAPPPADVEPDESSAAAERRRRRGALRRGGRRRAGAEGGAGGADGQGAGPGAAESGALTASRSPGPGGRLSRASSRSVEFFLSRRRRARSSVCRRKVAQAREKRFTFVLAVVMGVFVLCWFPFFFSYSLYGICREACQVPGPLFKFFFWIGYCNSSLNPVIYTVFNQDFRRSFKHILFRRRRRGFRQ

[7] = inhibitors of Sendai virus-induced IRF3 signaling, primary screen, TLR/RLR signaling modifier project, cell-based, Sendai virus stimulus, luciferase, 10K MLSCN set (AID 602276); conditions: HEK293 RL24 IRF3 luciferase reporter, at 10 µM, stronger effect = higher value;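 note: firefly luciferase from ISG56 promoter only with Renilla not read in this screen; 0% = Sendai virus plus DMSO and 100% = medium plus DMSO without virus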
[8] = inhibitors of poly I:C-induced TLR3 signaling, primary screen, cell-based, poly I:C stimulus, luciferase, 10K MLSCN set (AID 602277;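 active = inhibition of the reporter signal at or above 50%; inactive = inhibition below 50%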); conditions: HEK293-TLR3 RL24 IRF3 luciferase reporter, at 10 µM, stronger effect = higher value

SMILES	cell count [1]	inhibition [1]	inhibition of aggregation [2]	nuclei count [2] [%]	inhibition [3]	nuclei count [3] [%]	fluorescence slope [4]	NADPH fluorescence slope [5]	slope [6]	inhibition [7]	inhibition [8]
O=c1c2ccccc2nc(SCc2nnc(-c3ccccc3Br)o2)n1-c1ccccc1	379	2.9% (inactive)	5.3% (inactive)	63.9	-18.3% (inactive)	104	-0.573 (inactive)	-4.9e-05 (inactive)	0.00444 (inactive)	0.607% (inactive)	1.7% (inactive)
CCOc1ccc(-c2cc(CCCC(=O)N3CCN(c4ccc(OC)cc4)CC3)no2)cc1	513	0.7% (inactive)	23.7% (inactive)	61	-0.1% (inactive)	86	-0.614 (inactive)	2.2e-05 (inactive)	0.00539 (inactive)	11% (inactive)	24.1% (inactive)
Cc1ccc2nc(NC(=O)C3CCCN(S(=O)(=O)c4cccc5nonc45)C3)sc2c1 (stereo not drawn)	266	-13.5% (inactive)	9.4% (inactive)	91	-3.1% (inactive)	70.9	-0.304 (inactive)	2.8e-06 (inactive)	0.00386 (inactive)	14.7% (inactive)	-5.96% (inactive)
CN(C)c1nc(Oc2ccc(=O)n(C)n2)nc(N2CCOCC2)n1	306	0.5% (inactive)	17.6% (inactive)	93.3	31.4% (inactive)	96.5	-0.632 (inactive)	1.5e-05 (inactive)	0.00286 (inactive)	16.8% (inactive)	10.1% (inactive)
Cc1ccc(N2C(=O)c3ccccc3C2Nc2cccnc2)nc1 (stereo not drawn)	513	-7.7% (inactive)	2.4% (inactive)	92.8	-91.7% (inactive)	138	-0.585 (inactive)	2e-05 (inactive)	0.0064 (inactive)	-2.85% (inactive)	4.9% (inactive)
Cc1cc(C)c2c(=O)n(CC(=O)NCCCN3CCOCC3)sc2n1	594	8.2% (inactive)	1.1% (inactive)	118	36.7% (inactive)	106	-0.548 (inactive)	-3.1e-05 (inactive)	0.00687 (inactive)	10.4% (inactive)	40.4% (inactive)
Cc1cccc(NC(=O)Nc2cccc(C#N)c2)n1	907	-1.7% (inactive)	10.2% (inactive)	112	-77.1% (inactive)	121	-0.567 (inactive)	-3.2e-05 (inactive)	0.00605 (inactive)	-22.3% (inactive)	-135% (inactive)
Cc1ccc(C)c(NC(=O)CSc2nnc(-c3ccccc3)o2)c1	613	-6% (inactive)	18.9% (inactive)	89.2	-45.1% (inactive)	104	-0.543 (inactive)	8.3e-06 (inactive)	0.00712 (inactive)	10% (inactive)	29.3% (inactive)
